Reference: PubChem BioAssay AID720690 (Broad Institute, 2013)
Measured potencies and affinities stand elsewhere. Values without a mark were called inactive.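 Rule for the calls: active = every repeat run showing a signal drop whose fitted half-maximal concentration is at most twice the top tested concentration; inconclusive = repeat runs disagree, or flat partial drop, or poor fit; inactive = the rest.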

Test: general mammalian cell viability loss – activator set, cherry-pick, cytotoxicity control for miR-122 modulator project, dose response (AID 720690);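 note: 0% = neutral control wells and -100% = MG132 cytotoxic control wells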
Settings: HEK293T viability, CellTiter-Glo luminescence, 48 h; series mostly up to 26 µM; activity change, negative = cytotoxicity: at the top concentration

SMILES | activity change, negative = cytotoxicity
Cc1cc2[nH]c3c4ccccc4nc(C)c3c2cc1C | -37.8% [at 12 µM]
CC(C)(C)c1ccc(S(=O)(=O)NCCc2ccncc2)cc1 | -16.2%
COCC(=O)Nc1ccc2c(c1)C(=O)N(C)[C@H]1CC[C@@H](CC(=O)NCCCN(C)C)O[C@H]1CO2 | -10.1%
O=C(Nc1ccccc1)N1C[C@@H]2[C@H](c3ccccc31)[C@H](CO)N2C(=O)c1ccncc1 | -15.6% [at 23.5 µM]
COc1ccc(C#Cc2ccc3c(c2)O[C@H](CN(C)C(=O)CN2CCOCC2)[C@H](C)CN([C@H](C)CO)S3(=O)=O)cc1 | -27%
Cc1cc(C(=O)Nc2ccc3c(c2)C(=O)N(C)[C@@H]2CC[C@@H](CC(=O)N[C@H](C)c4ccccc4)O[C@H]2CO3)no1 | 11.4%
C/C=C/c1ccc([C@H]2[C@H](CO)N(C(C)=O)[C@H]2CN(C)C(=O)c2ccccn2)cc1 | 5.37%
CC(C)C(=O)Nc1ccc2c(c1)C(=O)N(C)[C@@H]1CC[C@@H](CC(=O)N[C@H](C)c3ccccc3)O[C@@H]1CO2 | -3.75% [at 23.5 µM]
CCN(C[C@@H]1[C@@H](c2ccccc2)[C@@H](CO)N1S(C)(=O)=O)C(=O)C1CC1 | 6.32%
O=C(N/N=C/c1ccco1)c1cccc(N2CCCC2=O)c1 | -1.22%
COc1cc2nc(C3CCC3)n(NC(=O)C3CCCC(OC)C3)c(=O)c2cc1OC (stereo not given) | 7.08%
CNC(=O)C[C@H]1CC[C@H]2[C@@H](COc3ccc(NC(=O)C(C)C)cc3C(=O)N2C)O1 | -14.9%
CCNC(=O)Nc1ccc2c(c1)C(=O)N(C)[C@@H]1CC[C@H](CC(=O)NCC3CC3)O[C@@H]1CO2 | 4.16%
O=C(CN1CCN(c2nc(-c3ccccc3)cs2)CC1)Nc1ccc2c(c1)OCO2 | -17.8%
COC(=O)C[C@@H]1CC[C@@H]2[C@@H](COc3ccc(NC(=O)c4cscn4)cc3C(=O)N2C)O1 | 2.84%
C[C@@H]1CN([C@H](C)CO)C(=O)c2cccc(NC(=O)c3ccc(-c4nccs4)cc3)c2O[C@H]1CN(C)S(=O)(=O)c1ccc(F)cc1 | -0.125% [at 23.5 µM]
O=C(c1ccc(CNc2c(NC3CCCCC3)c(=O)c2=O)cc1)N1CCc2ccccc21 | 6.16%
COCCNC(=O)C[C@@H]1CC[C@@H]2[C@H](COc3ccc(NS(=O)(=O)c4ccc(Cl)cc4)cc3C(=O)N2C)O1 | -19.3%

SMILES | activity change, negative = cytotoxicity
CN1C(=O)c2cc(NC(=O)c3cccc(C(F)(F)F)c3)ccc2OC[C@@H]2O[C@@H](CC(=O)NCCN3CCCC3)CC[C@@H]21 | 9.28%
COc1ccc(CCNC(=O)c2c(C)cc(=O)oc2C)cc1OC | -25.6%
Cc1cc(C(=O)Nc2ccc3c(c2)C(=O)N(C)[C@@H]2CC[C@H](CC(=O)N[C@@H](C)c4ccccc4)O[C@H]2CO3)no1 | 7.69%
CCCNC(=O)N1[C@@H]2CN(C(=O)c3ccccc3)c3ccccc3[C@@H]2[C@@H]1CO | 3.85%
C[C@@H]1CN([C@@H](C)CO)C(=O)Cc2cc(NC(=O)Nc3ccc(C(F)(F)F)cc3)ccc2O[C@H]1CN(C)CC1CCCCC1 | -17.9%
CN1C(=O)c2cc(NC(=O)c3cccc(F)c3)ccc2OC[C@@H]2O[C@H](CC(=O)O)CC[C@@H]21 | -7.57% [at 23.5 µM]
CCCNC(=O)C[C@H]1CC[C@@H]2[C@H](COc3ccc(NC(=O)c4cc(F)cc(F)c4)cc3C(=O)N2C)O1 | -1.48%
CCNC(=O)C[C@H]1CC[C@H]2[C@@H](COc3ccc(NC(=O)c4ccccc4)cc3C(=O)N2C)O1 | -7.25%
CCCNC(=O)C[C@@H]1CC[C@@H]2[C@H](COc3ccc(NC(=O)Nc4ccccc4F)cc3C(=O)N2C)O1 | 2.78%
CO[C@@H]1CN(C)C(=O)c2ccc(NC(=O)c3ccc(Oc4ccccc4)cc3)cc2OC[C@H](C)NC[C@H]1C | -13.4%
COc1ccccc1C(=O)N1C[C@@H]2[C@H](c3ccccc31)[C@H](CO)N2CC1CCCC1 | -27.2%
CCN(CC)CCNc1nc(-c2ccccc2)nnc1C(F)(F)F | -4.86%
COCC(=O)Nc1ccc2c(c1)C(=O)N(C)[C@@H]1CC[C@H](CC(=O)NCc3ccccc3F)O[C@H]1CO2 | -13.2%
C[C@@H]1CN([C@@H](C)CO)S(=O)(=O)c2ccc(C3=CCCCC3)cc2O[C@@H]1CN(C)C(=O)Cc1ccncc1 | -7.64%
CN1C(=O)c2cc(NC(=O)c3cccc(C(F)(F)F)c3)ccc2OC[C@H]2O[C@H](CC(=O)NCCN3CCCC3)CC[C@H]21 | -2.32%
CC1(C)CC(=O)c2cnc(NC(=O)c3ccco3)nc2C1 | 1.49%
CC(C)C#Cc1ccc2c(c1)O[C@H](CN(C)C(=O)c1ccncc1)[C@@H](C)CN([C@@H](C)CO)S2(=O)=O | -2.31%
